PubChem BioAssay (Tox21)
Results filed as inconclusive are left out. Entries that show only a call come without a potency. Values without a mark were called inactive. Activity calls are given as the source filed them. Unless noted, calls come from the whole dose curve; as a rule, active = well fitted curve in the direction sought with a large enough effect in the repeat runs; inconclusive = weak or mixed curves; inactive = no such curve, though single readings can be large; an effect the other way counts as inactive or inconclusive.

How the values were obtained:
[1] = qHTS assay to identify small molecule agonists of the vitamin D receptor (VDR) signaling pathway - cell viability counter screen (AID 743224); note: series mostly up to about 63 µM; nearly all actives have a fitted effect of over 50% in size
Summary of the method: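 Counter screen for cytotoxicity: VDR-bla cells at 2,000 cells/well, 16 h compound exposure, then CellTiter-Glo luminescence after the beta-lactamase measurement.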

[2] = qHTS assay to identify small molecule antagonists of the vitamin D receptor (VDR) signaling pathway - cell viability counter screen (AID 743225); note: nearly all actives have a fitted effect of over 50% in size
Summary of the method: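 Read-out: CellTiter-Glo luminescence measured 30 min after reagent addition at room temperature. Cells were VDR-bla HEK 293T exposed 16 h at 37C, 5% CO2, to compound with 3 nM final calcitriol agonist.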

[3] = qHTS assay to identify small molecule agonists of the NFkB signaling pathway (AID 1159509; active = well fitted curve in the direction sought with a large enough effect in the signal ratio in the repeat runs, not every such curve was filed as active; the % refers to the signal ratio; note: series mostly up to about 61 µM)
Summary of the method: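 Readout: FRET fluorescence, 405 nm excitation, 460/530 nm emission; beta-lactamase expression disrupts FRET. Cells: ME-180 stably carrying NF-kB-driven bla reporter. Compound exposure 5 hr, 37 C, 5% CO2.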

[4] = qHTS assay to identify small molecule agonists of the NFkB signaling pathway - cell viability counter screen (AID 1159515; calls by dose curve; note: series mostly up to about 61 µM; nearly all actives have a fitted effect of over 55% in size)
Summary of the method: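 Counter screen run alongside the NFkB-bla agonist assay: ME-180 reporter cells exposed to compounds for 5 hr, then lysed with CellTiter-Glo in the same wells. Luminescence, read after 30 min, reflects viable cells.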

[5] = qHTS assay to identify small molecule agonists of the endoplasmic reticulum stress response signaling pathway (AID 1159516; active = well fitted activation curve with a large enough effect in the signal ratio in the repeat runs, not every such curve was filed as active; the % refers to the signal ratio)
Summary of the method: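 For this screen, HeLa cells stably carrying beta-lactamase under the ER stress response element received test compounds, positive controls or DMSO for 5 hr at 37 C; B/G FRET substrate was then added and dual-wavelength emission recorded.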

[6] = qHTS assay to identify small molecule agonists of the endoplasmic reticulum stress response signaling pathway - cell viability counter screen (AID 1159517; calls by dose curve; note: series mostly up to about 61 µM; nearly all actives have a fitted effect of over 50% in size)
Summary of the method: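 After overnight attachment, ESRE-bla HeLa cells were treated with Tox21 library compounds for 5 hr. CellTiter-Glo luminescence, read 30 min post-addition at room temperature, reported viability.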

[7] = qHTS assay to identify small molecule antagonists of the retinoid-related orphan receptor gamma (ROR-gamma) signaling pathway - cell viability counter screen (AID 1159520); note: nearly all actives have a fitted effect of over 50% in size
Summary of the method: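 Cytotoxicity was read from cellular ATP (CellTiter-Glo luminescence) after 16 hr at 37 C with 1 uM doxycycline induction. The inducer was added 2 hr after compound transfer to Tet-on ROR gamma CHO cells.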

[8] = biological target: Nuclear receptor ROR-gamma (Homo sapiens) (UniProt P51449); experiment: qHTS assay to identify small molecule antagonists of the retinoid-related orphan receptor gamma (ROR-gamma) signaling pathway (AID 1159521; note: nearly all actives have a fitted effect of over 50% in size; note: potency is the fitted concentration of half-maximal effect)
Summary of the method: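 CHO Tet-on RORγ, RORE-luc reporter. Cpd 2 h pre-incubation, then dox hyclate 1 uM final, 16 h, 37 C/5% CO2. ONE-Glo luminescence; decrease = antagonist.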

[9] = qHTS assay to identify small molecule agonists of the AP-1 signaling pathway - cell viability counter screen (AID 1159525; calls by dose curve; note: nearly all actives have a fitted effect of over 55% in size)
Summary of the method: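 Intracellular ATP by Cell Titer Glo luminescence (30 min, RT) in the same ME-180 AP-1-bla wells after the 5 h compound exposure at 37 °C. Normalised to tetra n-octyl ammonium bromide and DMSO controls.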

[10] = qHTS assay to identify small molecule agonists of the AP-1 signaling pathway (AID 1159526; calls by dose curve; note: potency is the fitted concentration of half-maximal effect)

COC(=O)c1cc(Cl)ccc1[N+](=O)[O-]
outcome [1]: inactive
outcome [2]: inactive
outcome [3]: inactive
outcome [4]: inactive
outcome [5]: inactive
outcome [6]: inactive
Potency [7]: inactive
Potency [8]: inactive
outcome [9]: inactive
Potency [10]: inactive

CCCc1nc(C)c2c(=O)[nH]c(-c3cc(S(=O)(=O)N4CCN(CC)CC4)ccc3OCC)nn12
outcome [1]: inactive
outcome [2]: inactive
outcome [3]: inactive
outcome [4]: inactive
outcome [5]: inactive
outcome [6]: inactive
Potency [7]: inactive
Potency [8]: inactive
outcome [9]: inactive
Potency [10]: inactive

O=c1[nH]nc(-c2ccc([N+](=O)[O-])o2)o1
outcome [1]: inactive
outcome [2]: inactive
outcome [3]: inactive
outcome [4]: inactive
outcome [5]: inactive
outcome [6]: inactive
Potency [7]: inactive
Potency [8]: inactive
outcome [9]: inactive
Potency [10]: inactive

O=C(O)c1ccc(O)c(O)c1
outcome [1]: inactive
outcome [2]: inactive
outcome [3]: inactive
outcome [4]: inactive
outcome [5]: inactive
outcome [6]: inactive
Potency [7]: inactive
Potency [8]: inactive
outcome [9]: inactive
Potency [10]: inactive

COC(=O)Cc1cccc2ccccc12
outcome [1]: inactive
outcome [2]: inactive
outcome [3]: inactive
outcome [4]: inactive
outcome [5]: inactive
outcome [6]: inactive
Potency [7]: inactive
Potency [8]: inactive
outcome [9]: inactive
Potency [10]: inactive

[O-][n+]1ccc(Cl)cc1
outcome [1]: inactive
outcome [2]: inactive
outcome [3]: inactive
outcome [4]: inactive
outcome [5]: inactive
outcome [6]: inactive
Potency [7]: inactive
Potency [8]: inactive
outcome [9]: inactive
Potency [10]: inactive

CC(=O)S[C@H](C(=O)N[C@H]1Cc2ccccc2[C@H]2CCC[C@@H](C(=O)O)N2C1=O)C(C)C
outcome [1]: inactive
outcome [2]: inactive
outcome [3]: inactive
outcome [4]: inactive
outcome [5]: inactive
outcome [6]: inactive
Potency [7]: inactive
Potency [8]: inactive
outcome [9]: inactive
Potency [10]: inactive

COC(=O)C(C)(C)C
outcome [1]: inactive
outcome [2]: inactive
outcome [3]: inactive
outcome [4]: inactive
outcome [5]: inactive
outcome [6]: inactive
Potency [7]: inactive
Potency [8]: inactive
outcome [9]: inactive
Potency [10]: inactive

CCCCCCC/C=C/C=O
outcome [1]: inactive
outcome [2]: inactive
outcome [3]: inactive
outcome [4]: inactive
outcome [5]: inactive
outcome [6]: inactive
Potency [7]: inactive
Potency [8]: inactive
outcome [9]: inactive
Potency [10]: inactive

CC(=O)CC/C=C(\C)CC/C=C(\C)CC/C=C(\C)CCC=C(C)C
outcome [1]: inactive
outcome [2]: inactive
outcome [3]: inactive
outcome [4]: inactive
outcome [5]: inactive
outcome [6]: inactive
Potency [7]: inactive
Potency [8]: inactive
outcome [9]: inactive
Potency [10]: inactive

C=CC(=O)NC(C)(C)C
outcome [1]: inactive
outcome [2]: inactive
outcome [3]: inactive
outcome [4]: inactive
outcome [5]: inactive
outcome [6]: inactive
Potency [7]: inactive
Potency [8]: inactive
outcome [9]: inactive
Potency [10]: inactive

C/C(=C(\CCO)SS/C(CCO)=C(\C)N(C=O)Cc1cnc(C)nc1N)N(C=O)Cc1cnc(C)nc1N
outcome [1]: inactive
outcome [2]: inactive
outcome [3]: inactive
outcome [4]: inactive
outcome [5]: inactive
outcome [6]: inactive
Potency [7]: inactive
Potency [8]: inactive
outcome [9]: inactive
Potency [10]: inactive

CC(C)=CCC[C@H](C)CCO
outcome [1]: inactive
outcome [2]: inactive
outcome [3]: inactive
outcome [4]: inactive
outcome [5]: inactive
outcome [6]: inactive
Potency [7]: inactive
Potency [8]: inactive
outcome [9]: inactive
Potency [10]: inactive

O=c1[nH][nH]c2ccccc12
outcome [1]: inactive
outcome [2]: inactive
outcome [3]: inactive
outcome [4]: inactive
outcome [5]: inactive
outcome [6]: inactive
Potency [7]: inactive
Potency [8]: 15.6 µM (active)
outcome [9]: inactive
Potency [10]: 49.9 µM (active)

Oc1ccc(Oc2ccccc2)cc1
outcome [1]: inactive
outcome [2]: inactive
outcome [3]: inactive
outcome [4]: inactive
outcome [5]: inactive
outcome [6]: inactive
Potency [7]: inactive
Potency [8]: inactive
outcome [9]: inactive
Potency [10]: inactive

O=C1c2ccccc2C(=O)c2c1ccc(O)c2O
outcome [1]: inactive
outcome [2]: inactive
outcome [3]: inactive
outcome [4]: inactive
outcome [5]: inactive
outcome [6]: inactive
Potency [7]: inactive
Potency [8]: inactive
outcome [9]: inactive
Potency [10]: inactive

CCC(C(=O)O)c1ccc(N2Cc3ccccc3C2=O)cc1 (stereo not given)
outcome [1]: inactive
outcome [2]: inactive
outcome [3]: inactive
outcome [4]: inactive
outcome [5]: inactive
outcome [6]: inactive
Potency [7]: inactive
Potency [8]: inactive
outcome [9]: inactive
Potency [10]: inactive

NC(=O)c1ccccc1
outcome [1]: inactive
outcome [2]: inactive
outcome [3]: inactive
outcome [4]: inactive
outcome [5]: inactive
outcome [6]: inactive
Potency [7]: inactive
Potency [8]: inactive
outcome [9]: inactive
Potency [10]: inactive

CCCCCCCCS
outcome [1]: inactive
outcome [2]: inactive
outcome [3]: inactive
outcome [4]: inactive
outcome [5]: inactive
outcome [6]: inactive
Potency [7]: inactive
Potency [8]: inactive
outcome [9]: inactive
Potency [10]: inactive

CCCCCO
outcome [1]: inactive
outcome [2]: inactive
outcome [3]: inactive
outcome [4]: inactive
outcome [5]: inactive
outcome [6]: inactive
Potency [7]: inactive
Potency [8]: inactive
outcome [9]: inactive
Potency [10]: inactive

Cc1ccccc1CCO
outcome [1]: inactive
outcome [2]: inactive
outcome [3]: inactive
outcome [4]: inactive
outcome [5]: inactive
outcome [6]: inactive
Potency [7]: inactive
Potency [8]: inactive
outcome [9]: inactive
Potency [10]: inactive

COc1ccnc2c1CCCCC2S(=O)c1nc2ccccc2[nH]1 (stereo not given)
outcome [1]: inactive
outcome [2]: inactive
outcome [3]: inactive
outcome [4]: inactive
outcome [5]: inactive
outcome [6]: inactive
Potency [7]: inactive
Potency [8]: inactive
outcome [9]: inactive
Potency [10]: inactive

CCCCC(CC)COCCC#N (stereo not given)
outcome [1]: inactive
outcome [2]: inactive
outcome [3]: inactive
outcome [4]: inactive
outcome [5]: inactive
outcome [6]: inactive
Potency [7]: inactive
Potency [8]: inactive
outcome [9]: inactive
Potency [10]: inactive

Nc1ccccc1Nc1ccccc1
outcome [1]: inactive
outcome [2]: inactive
outcome [3]: inactive
outcome [4]: inactive
outcome [5]: inactive
outcome [6]: inactive
Potency [7]: inactive
Potency [8]: inactive
outcome [9]: inactive
Potency [10]: inactive
